The values that follow come from PubChem BioAssay (EPA / NIEHS).

Activity calls are given as the source filed them. The calls were made as follows: active = hit-call score of the fitted dose curve at least 0.9, where 1 is the maximum; inactive = score below 0.9.

Read-out in experiment [1]: Cyclin D1 (CCND1), CCND1 (gene 595)
As to the kind of experiment: LTEA_HepaRG_CCND1: Life Technologies and Expression Analysis (LTEA) Assay for Cyclin D1 (CCND1) using HepaRG (AID 2283451). Particulars: mRNA level, 48 h; actives raise or lower the signal. The essentials: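 Differentiated human HepaRG cells in serum-free induction medium were exposed 48 h to eight half-log concentrations up to 100 uM in 0.5% DMSO; mRNA quantified by TaqMan qRT-PCR, normalized to ACTB, GAPDH, POLR2A, fitted bidirectionally versus DMSO.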

Read-out in experiment [2]: catalase (CAT), CAT (gene 847)
As to the kind of experiment: LTEA_HepaRG_CAT: Life Technologies and Expression Analysis (LTEA) Assay for catalase (CAT) using HepaRG (AID 2283452). Particulars: mRNA level, 48 h; actives raise or lower the signal. Put shortly:
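HepaRG cells in serum-free induction medium, 0.5% DMSO vehicle, exposed 48 h in duplicate over 8 half-log concentrations from 100 uM. CAT mRNA measured by qRT-PCR, normalized to ACTB, GAPDH, POLR2A; bidirectional fit versus DMSO.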

Read-out in experiment [3]: flavin-containing dimethylaniline monooxygenases 3 (FMO3), FMO3 (gene 2328)
As to the kind of experiment: LTEA_HepaRG_FMO3: Life Technologies and Expression Analysis (LTEA) Assay for flavin-containing dimethylaniline monooxygenases 3 (FMO3) using HepaRG (AID 2283453). The note with it: mRNA level, 48 h; actives raise or lower the signal. The essentials: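 Differentiated HepaRG cells in serum-free induction medium, exposed 48 h in duplicate to 8 half-log concentrations up to 100 uM in 0.5% DMSO. FMO3 mRNA by qRT-PCR, normalized to ACTB, GAPDH, POLR2A; bidirectional fit vs DMSO.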

Read-out in experiment [4]: Cytochrome P450 (CYP1A1), CYP1A1 (gene 1543)
As to the kind of experiment: LTEA_HepaRG_CYP1A1: Life Technologies and Expression Analysis (LTEA) Assay for Cytochrome P450 (CYP1A1) using HepaRG (AID 2283454). Particulars: mRNA level, 48 h; actives raise or lower the signal. The essentials: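 Differentiated HepaRG cells in serum-free induction medium were exposed in duplicate for 48 h to eight half-log concentrations up to 100 uM in 0.5% DMSO. CYP1A1 mRNA was quantified by TaqMan qRT-PCR, normalized to ACTB, GAPDH and POLR2A.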

Read-out in experiment [5]: CFLAR gene, CFLAR (gene 8837)
As to the kind of experiment: LTEA_HepaRG_CFLAR: Life Technologies and Expression Analysis (LTEA) Assay for CFLAR gene using HepaRG (AID 2283455). The note with it: mRNA level, 48 h; actives raise or lower the signal. The essentials: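 Differentiated HepaRG cells in serum-free induction medium were exposed 48 h in duplicate to eight half-log concentrations up to 100 uM in 0.5% DMSO; mRNA measured by TaqMan qRT-PCR, normalized to ACTB, GAPDH, POLR2A; bidirectional fitting versus DMSO.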

Read-out in experiment [6]: Forkhead box O1 (FOXO1), FOXO1 (gene 2308)
The experiment in a line: LTEA_HepaRG_FOXO1: Life Technologies and Expression Analysis (LTEA) Assay for Forkhead box O1 (FOXO1) using HepaRG (AID 2283456). The note with it: mRNA level, 48 h; actives raise or lower the signal. The essentials:
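Differentiated HepaRG cells, in serum-free induction medium with 0.5% DMSO, exposed 48 h in duplicate to 8-point half-log series from 100 uM. FOXO1 mRNA measured by TaqMan qRT-PCR, normalized to ACTB, GAPDH, POLR2A; bidirectional fit versus DMSO.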

Experiment [7] can be described thus: CEETOX_H295R_TESTO: CeeTox H295R High-throughput Steroidogenesis Assay for Testosterone (TESTO) (AID 2283457). Particulars: actives raise or lower the signal. The essentials:
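H295R human adrenal cells in DMEM/F12 with ITS+ and Nu-Serum, exposed to chemicals for 48 h. Testosterone in medium measured by MTBE extraction, reverse-phase HPLC-MS/MS; bidirectional fit versus DMSO baseline. MTT viability checked in same wells.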

Read-out in experiment [8]: Forkhead box O3 (FOXO3), FOXO3 (gene 2309)
The experiment in a line: LTEA_HepaRG_FOXO3: Life Technologies and Expression Analysis (LTEA) Assay for Forkhead box O3 (FOXO3) using HepaRG (AID 2283459). The note with it: mRNA level, 48 h; actives raise or lower the signal. The essentials:
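Differentiated human HepaRG cells, 48 h post-plating, exposed in duplicate for 48 h in serum-free induction medium; 8-point half-log series from 100 uM in 0.5% DMSO. FOXO3 mRNA by TaqMan qRT-PCR, normalized to ACTB/GAPDH/POLR2A; bidirectional fit versus DMSO.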

Read-out in experiment [9]: ABC Transporter (ABCB11), ABCB11 (gene 8647)
As to the kind of experiment: LTEA_HepaRG_ABCB11: Life Technologies and Expression Analysis (LTEA) Assay for ABC Transporter (ABCB11) using HepaRG (AID 2283463). The note with it: mRNA level, 48 h; actives raise or lower the signal. Put shortly: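 Differentiated human HepaRG cells in serum-free induction medium, dosed in duplicate for 48 h. Eight-point half-log series from 100 uM in 0.5% DMSO; ABCB11 mRNA by qRT-PCR, normalized to ACTB, GAPDH, POLR2A, fitted bidirectionally versus DMSO.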

Read-out in experiment [10]: ABC Transporter (ABCC2), ABCC2 (gene 1244)
As to the kind of experiment: LTEA_HepaRG_ABCC2: Life Technologies and Expression Analysis (LTEA) Assay for ABC Transporter (ABCC2) using HepaRG (AID 2283464). Particulars: mRNA level, 48 h; actives raise or lower the signal. The essentials:
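HepaRG cells were plated 48 h, switched to serum-free induction medium, then exposed in duplicate for 48 h to 8 concentrations (top 100 uM, half-log steps, 0.5% DMSO). ABCC2 mRNA was measured by qRT-PCR normalized to ACTB/GAPDH/POLR2A; bidirectional fitting versus DMSO.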

Read-out in experiment [11]: Broad substrate specificity ATP-binding cassette transporter ABCG2 (Homo sapiens) (UniProt Q9UNQ0)
The experiment in a line: LTEA_HepaRG_ABCG2: Life Technologies and Expression Analysis (LTEA) Assay for ABC Transporter (ABCG2) using HepaRG (AID 2283465). Particulars: mRNA level, 48 h; actives raise or lower the signal. Put shortly:
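Differentiated HepaRG cells were exposed for 48 h in serum-free induction medium to 8 half-log concentrations, top 100 uM, in 0.5% DMSO. ABCG2 mRNA was measured by qRT-PCR, normalized to ACTB, GAPDH and POLR2A, with bidirectional fitting versus DMSO.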

Read-out in experiment [12]: ATP-citrate lyase (ACLY), ACLY (gene 47)
As to the kind of experiment: LTEA_HepaRG_ACLY: Life Technologies and Expression Analysis (LTEA) Assay for ATP-citrate lyase (ACLY) using HepaRG (AID 2283466). The note with it: mRNA level, 48 h; actives raise or lower the signal. Put shortly: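 Differentiated HepaRG cells exposed 48 h in serum-free induction medium to eight half-log concentrations up to 100 uM in 0.5% DMSO, duplicates. Transcript measured by Fluidigm TaqMan qRT-PCR, normalized to ACTB, GAPDH, POLR2A; bidirectional fit versus DMSO.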

Read-out in experiment [13]: Peroxisomal acyl-coenzyme A oxidase 1 (ACOX1) gene, ACOX1 (gene 51)
The experiment in a line: LTEA_HepaRG_ACOX1: Life Technologies and Expression Analysis (LTEA) Assay for Peroxisomal acyl-coenzyme A oxidase 1 (ACOX1) gene using HepaRG (AID 2283467). Particulars: mRNA level, 48 h; actives raise or lower the signal. The essentials:
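HepaRG cells, plated 48 h then switched to serum-free induction medium, were exposed in duplicate for 48 h to 8-point half-log concentrations up to 100 uM in 0.5% DMSO. ACOX1 mRNA was measured by qRT-PCR, normalized to ACTB/GAPDH/POLR2A, and fitted bidirectionally versus DMSO.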

Read-out in experiment [14]: Alkaline Phosphatase, Placental (ALPP) gene, ALPP (gene 250)
The experiment in a line: LTEA_HepaRG_ALPP: Life Technologies and Expression Analysis (LTEA) Assay for Alkaline Phosphatase, Placental (ALPP) gene using HepaRG (AID 2283468). The note with it: mRNA level, 48 h; actives raise or lower the signal. Put shortly:
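Differentiated human HepaRG cells were plated and cultured 48 h, then exposed in duplicate for 48 h in serum-free induction medium to eight half-log concentrations from 100 uM in 0.5% DMSO. ALPP mRNA was measured by TaqMan qRT-PCR, normalized to ACTB, GAPDH, POLR2A.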

Read-out in experiment [15]: Bcl-2 (BAD) gene, BAD (gene 572)
As to the kind of experiment: LTEA_HepaRG_BAD: Life Technologies and Expression Analysis (LTEA) Assay for Bcl-2 (BAD) gene using HepaRG (AID 2283469). The note with it: mRNA level, 48 h; actives raise or lower the signal. Put shortly: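 Differentiated HepaRG cells were exposed in duplicate in 0.5% DMSO for 48 h to eight-point half-log concentrations up to 100 uM. BAD mRNA was measured by Fluidigm TaqMan qRT-PCR, normalized to ACTB, GAPDH and POLR2A, and fitted bidirectionally against DMSO.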

Read-out in experiment [16]: Bcl-2 (BAX) gene, BAX (gene 581)
The experiment in a line: LTEA_HepaRG_BAX: Life Technologies and Expression Analysis (LTEA) Assay for Bcl-2 (BAX) gene using HepaRG (AID 2283470). Particulars: mRNA level, 48 h; actives raise or lower the signal. Put shortly:
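HepaRG (human liver), 48 h exposure, duplicate wells. 8-pt curve, half-log from 100 uM, 0.5% DMSO. BAX transcript by TaqMan qRT-PCR; ACTB/GAPDH/POLR2A normalization; gain or loss vs DMSO baseline.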

Read-out in experiment [17]: growth arrest and DNA damage 45 (GADD45A), GADD45A (gene 1647)
As to the kind of experiment: LTEA_HepaRG_GADD45A: Life Technologies and Expression Analysis (LTEA) Assay for growth arrest and DNA damage 45 (GADD45A) using HepaRG (AID 2283458). The note with it: mRNA level, 48 h; actives raise or lower the signal. The essentials:
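Cells plated and cultured 48 h, switched to serum-free induction medium, then dosed for 48 h (100 uM top, half-log dilutions, 0.5% DMSO). RNA was isolated and transcript measured by Fluidigm qRT-PCR.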

Read-out in experiment [18]: ABC Transporter (ABCB1), ABCB1 (gene 5243)
As to the kind of experiment: LTEA_HepaRG_ABCB1: Life Technologies and Expression Analysis (LTEA) Assay for ABC Transporter (ABCB1) using HepaRG (AID 2283460). Particulars: mRNA level, 48 h; actives raise or lower the signal. The essentials:
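HepaRG cells exposed in duplicate for 48 h in serum-free induction medium to eight half-log concentrations up to 100 uM in 0.5% DMSO. ABCB1 mRNA quantified by qRT-PCR, normalised to ACTB, GAPDH and POLR2A; fitted bidirectionally versus DMSO.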

Read-out in experiment [19]: growth arrest and DNA damage 45 (GADD45B), GADD45B (gene 4616)
As to the kind of experiment: LTEA_HepaRG_GADD45B: Life Technologies and Expression Analysis (LTEA) Assay for growth arrest and DNA damage 45 (GADD45B) using HepaRG (AID 2283461). Particulars: mRNA level, 48 h; actives raise or lower the signal. The essentials: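 Differentiated HepaRG cells, plated 48 h then switched to serum-free induction medium, were exposed 48 h in duplicate to eight half-log concentrations from 100 uM in 0.5% DMSO; mRNA quantified by qRT-PCR, normalized to ACTB/GAPDH/POLR2A, bidirectional fit versus DMSO.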

Read-out in experiment [20]: ABC Transporter (ABCC3), ABCC3 (gene 8714)
As to the kind of experiment: LTEA_HepaRG_ABCC3: Life Technologies and Expression Analysis (LTEA) Assay for ABC Transporter (ABCC3) using HepaRG (AID 2283462). The note with it: mRNA level, 48 h; actives raise or lower the signal. The essentials:
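HepaRG cells in serum-free induction medium were exposed for 48 h in duplicate to 8-point half-log concentrations topping at 100 uM in 0.5% DMSO. ABCC3 mRNA was measured by qRT-PCR normalized to ACTB, GAPDH and POLR2A, with bidirectional fitting versus DMSO.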

Broad substrate specificity ATP-binding cassette transporter ABCG2 (Homo sapiens), sequence (Q9UNQ0 whole entry, looked up): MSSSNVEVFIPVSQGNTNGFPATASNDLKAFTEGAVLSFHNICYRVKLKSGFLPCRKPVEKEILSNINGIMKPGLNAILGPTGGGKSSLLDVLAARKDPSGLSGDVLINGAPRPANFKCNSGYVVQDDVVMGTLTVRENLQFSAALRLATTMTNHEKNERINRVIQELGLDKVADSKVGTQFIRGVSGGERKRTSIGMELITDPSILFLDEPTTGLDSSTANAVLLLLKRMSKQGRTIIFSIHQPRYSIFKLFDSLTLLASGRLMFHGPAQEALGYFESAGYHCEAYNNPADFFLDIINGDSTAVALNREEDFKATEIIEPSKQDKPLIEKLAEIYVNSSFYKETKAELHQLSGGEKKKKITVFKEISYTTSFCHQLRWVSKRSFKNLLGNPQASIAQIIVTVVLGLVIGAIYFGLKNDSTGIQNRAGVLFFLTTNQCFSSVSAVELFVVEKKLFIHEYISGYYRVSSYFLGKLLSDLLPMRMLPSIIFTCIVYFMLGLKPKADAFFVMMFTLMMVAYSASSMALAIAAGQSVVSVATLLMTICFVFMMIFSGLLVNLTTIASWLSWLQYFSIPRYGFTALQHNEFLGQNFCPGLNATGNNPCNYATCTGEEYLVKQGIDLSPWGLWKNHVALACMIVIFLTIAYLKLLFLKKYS

Take `Nc1ccc(Cl)cc1N`: the outcome in experiment [1], in experiment [7], in experiment [11], in [12], in experiment [14] and in experiment [15] was inactive. For the same molecule, the AC50 was 18.7 µM (active) in [2]; 23.1 µM (active) in experiment [3]; 1.81 µM (active) in experiment [4]; 33.1 µM (active) in experiment [5]; 29.4 µM (active) in experiment [6]; 21.5 µM (active) in [8]. Also, the AC50 is 19 µM (active) in [9], 37.3 µM (active) in experiment [10], 27 µM (active) in experiment [13] and 13.2 µM (active) in [16].

As to `CCN(CC)CCO`, the molecule was classed as inactive in [1], in experiment [2], in experiment [3], in experiment [4], in experiment [5] and in experiment [6]. In addition, the molecule was classed as inactive in experiment [17], in [8], in experiment [18], in experiment [19], in experiment [20] and in experiment [9]. Moreover, the molecule was called inactive in experiment [10], in experiment [11], in [12], in experiment [13], in experiment [14] and in experiment [15]. For the same molecule, the call in [16] was inactive.
